These results are taken from PubChem BioAssay.

Assay [1] concerns Plasmodium falciparum Sir2 (PF13_0152, Sir2A). Kind of assay: Plasmodium falciparum Sir2A binding compounds – biochemical, small-molecule microarray, 635 nm fluorescence, primary screen (AID 1098).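 Further: score merges spot fluorescence intensity with its signal-to-noise ratio.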 Particulars: fluorescence 635 nm, higher = more signal.
A short description of assay [2]: probe aDKK1 binding to arrayed compounds – biochemical, biotinylated probe, 635/667 nm fluorescence, primary screen (AID 1099).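 Further: score merges 667nm spot fluorescence with signal to noise across triplicate slides; reference of the scale not given here.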 Particulars: small-molecule microarray, higher = more signal.
The nature of assay [3]: probe aCHRDL2 binding to arrayed compounds – biochemical, biotinylated probe, 635/667 nm fluorescence, primary screen (AID 1100). Particulars: small-molecule microarray, higher = more signal.
Assay [4] can be described thus: change in splice reporter luminescence, either direction, cell-based, HEK293, spliceosome inhibition project, primary screen (AID 1101).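 Further: HEK293 cells carrying a splicing-competent luciferase reporter gene; test concentration not given here.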 The note with it: HEK293 splicing luciferase reporter, 24 h, higher = more signal, called active from +8 up or from −8 down.
The target of assay [5] is Fibroblast growth factor 10 (Homo sapiens) (UniProt O15520). Kind of assay: compounds binding fibroblast growth factor 10 – biochemical, small-molecule microarray, 635 nm fluorescence, primary screen (AID 1102). The note with it: FGF10 binding, fluorescence 635 nm, higher = more signal.
Assay [6] deals with glycogen synthase kinase-3 (GSK3A per assay name; protocol says GSK3B). The assay is described as follows: compounds binding glycogen synthase kinase-3 – biochemical, small-molecule microarray, 635 nm fluorescence, GSK3A, primary screen (AID 1103). Further: the record names both GSK3A and GSK3B. Particulars: fluorescence 635 nm, higher = more signal.
Assay [7] addresses Epidermal growth factor receptor (Homo sapiens) (UniProt P00533). The assay is described as follows: compounds binding epidermal growth factor receptor – biochemical, small-molecule microarray, 635 nm fluorescence, primary screen (AID 1104).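 Further: score merges 667 nm emission intensity with spot signal to noise over triplicate slides.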 The note with it: EGFR binding, higher = more signal.
In assay [8] the target is Follistatin-related protein 3 (Homo sapiens) (UniProt O95633). The assay is described as follows: compounds binding follistatin-related protein 3 – biochemical, small-molecule microarray, 635 nm fluorescence, primary screen (AID 1105).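 Further: score merges emission near 667 nm and signal to noise per printed spot across three slides.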 The note with it: FSTL3 binding, higher = more signal.
Assay [9] addresses Dickkopf-related protein 1 (Homo sapiens) (UniProt O94907). The assay is described as follows: small molecules binding DKK1 protein – biochemical, small-molecule microarray, 635 nm fluorescence scan, primary screen (AID 1106).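 Further: score merges emission near 667 nm with signal to noise over three replicate slides.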 The note with it: higher = more signal.
Assay [10] concerns Inhibin beta A chain (activin A). The assay is described as follows: small molecules binding activin A – biochemical, small-molecule microarray, 635 nm fluorescence scan, primary screen (AID 1107).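 Further: mouse activin A protein probed at 4.33 µg/mL on printed slides; score merges bound-protein fluorescence near 667 nm with spot signal-to-noise.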 Particulars: INHBA, higher = more signal.

Molecules are shown by their SMILES. The source made the active and inactive calls.

Sequence of Dickkopf-related protein 1 (Homo sapiens) (O94907 whole entry, looked up): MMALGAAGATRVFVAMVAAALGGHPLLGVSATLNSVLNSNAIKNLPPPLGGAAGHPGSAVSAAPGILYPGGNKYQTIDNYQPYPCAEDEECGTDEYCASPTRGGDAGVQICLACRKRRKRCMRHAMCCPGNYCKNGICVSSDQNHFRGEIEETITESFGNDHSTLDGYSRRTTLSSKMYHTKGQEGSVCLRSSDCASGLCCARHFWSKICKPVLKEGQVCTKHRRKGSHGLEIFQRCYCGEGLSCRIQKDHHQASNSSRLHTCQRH
Sequence of Epidermal growth factor receptor (Homo sapiens) (P00533 whole entry, looked up): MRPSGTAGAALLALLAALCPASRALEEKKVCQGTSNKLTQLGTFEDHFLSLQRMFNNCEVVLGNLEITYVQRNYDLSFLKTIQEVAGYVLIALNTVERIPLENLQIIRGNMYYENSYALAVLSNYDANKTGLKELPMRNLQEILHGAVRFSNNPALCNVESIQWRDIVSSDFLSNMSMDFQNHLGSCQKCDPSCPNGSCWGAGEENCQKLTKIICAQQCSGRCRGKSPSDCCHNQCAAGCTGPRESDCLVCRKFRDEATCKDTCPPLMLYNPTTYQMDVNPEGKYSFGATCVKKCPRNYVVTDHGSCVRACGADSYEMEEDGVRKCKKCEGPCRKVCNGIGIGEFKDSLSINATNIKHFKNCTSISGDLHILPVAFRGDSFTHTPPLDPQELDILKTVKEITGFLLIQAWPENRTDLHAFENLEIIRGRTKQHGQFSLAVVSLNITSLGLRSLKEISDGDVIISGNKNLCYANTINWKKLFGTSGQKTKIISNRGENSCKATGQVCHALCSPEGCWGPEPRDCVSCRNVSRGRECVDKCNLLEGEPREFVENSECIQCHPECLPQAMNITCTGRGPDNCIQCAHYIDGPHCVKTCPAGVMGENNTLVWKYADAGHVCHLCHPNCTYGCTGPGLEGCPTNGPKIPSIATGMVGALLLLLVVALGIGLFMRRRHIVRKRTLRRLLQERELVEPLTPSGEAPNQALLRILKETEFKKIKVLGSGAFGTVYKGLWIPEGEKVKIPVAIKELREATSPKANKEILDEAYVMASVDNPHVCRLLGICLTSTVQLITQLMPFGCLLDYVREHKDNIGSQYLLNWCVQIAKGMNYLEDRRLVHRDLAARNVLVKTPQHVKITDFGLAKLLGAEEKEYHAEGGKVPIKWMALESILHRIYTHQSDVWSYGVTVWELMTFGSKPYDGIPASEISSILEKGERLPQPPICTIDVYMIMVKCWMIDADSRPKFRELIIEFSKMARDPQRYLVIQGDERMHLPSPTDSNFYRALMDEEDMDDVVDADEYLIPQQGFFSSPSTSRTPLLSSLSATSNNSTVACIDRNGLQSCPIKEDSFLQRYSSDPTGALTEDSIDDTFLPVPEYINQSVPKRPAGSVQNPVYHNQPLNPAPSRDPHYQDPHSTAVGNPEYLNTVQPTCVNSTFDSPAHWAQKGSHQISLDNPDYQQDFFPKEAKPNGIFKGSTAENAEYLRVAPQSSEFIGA
Sequence of Follistatin-related protein 3 (Homo sapiens) (O95633 whole entry, looked up): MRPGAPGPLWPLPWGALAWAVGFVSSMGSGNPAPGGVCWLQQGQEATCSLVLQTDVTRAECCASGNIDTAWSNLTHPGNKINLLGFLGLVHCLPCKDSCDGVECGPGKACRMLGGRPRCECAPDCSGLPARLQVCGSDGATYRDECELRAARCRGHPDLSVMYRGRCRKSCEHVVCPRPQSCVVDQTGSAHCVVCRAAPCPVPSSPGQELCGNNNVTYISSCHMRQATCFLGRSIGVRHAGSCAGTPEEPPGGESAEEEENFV
Sequence of Fibroblast growth factor 10 (Homo sapiens) (O15520 whole entry, looked up): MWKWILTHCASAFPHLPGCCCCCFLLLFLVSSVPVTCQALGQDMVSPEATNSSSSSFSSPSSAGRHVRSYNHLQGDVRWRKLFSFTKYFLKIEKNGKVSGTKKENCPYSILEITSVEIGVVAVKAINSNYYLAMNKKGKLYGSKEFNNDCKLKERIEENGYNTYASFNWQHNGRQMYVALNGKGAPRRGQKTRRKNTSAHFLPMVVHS

Consider `Cc1ccc(S(=O)(=O)N2[C@@H](c3ccccc3)C(C(=O)O)=C[C@H]2C(C)(C)C)cc1`, for which the composite z-score in assay [1] worked out at 1.19; in assay [2], 1.08; in assay [3], 1.01; in [5], 0.644; in [6], 1.35; in assay [7], 0.374. Besides, the composite z-score in [8] was 0.819; in assay [9] it was 0.0781; in assay [10], -0.124. For the same molecule, in assay [4], the z-score was 0.233 (inactive).

As to `O=C1O[C@H](c2ccccc2)[C@H](c2ccccc2)N2[C@H]1[C@@H](C(=O)O)[C@]1(C(=O)Nc3ccc(C#CC4(O)CCCCCC4)cc31)[C@H]2c1ccccc1OCCO`, the composite z-score was 1.5 in assay [1]; 0.0035 in assay [2]; -0.351 in assay [3]; 1.02 in assay [5]; 1.29 in [6]; 0.24 in assay [7]. Moreover, the composite z-score in [8] is 0.69; in [9], 0.195; in assay [10], 0.745. In addition, in assay [4], the z-score is -0.767 (inactive).

On to `CC(C)c1ccc(NN2C(C(O)c3ccccc3)C=CC3C(=O)N(c4ccccc4)C(=O)C32)cc1` (stereo not given), for which the composite z-score was 1.26 in assay [1]; 1.25 in assay [2]; 0.98 in [3]; 0.715 in assay [5]; 0.522 in assay [6]; -0.144 in assay [7]. Also, the composite z-score in [8] was 0.634; in assay [9], -0.624; in assay [10], 0.546. For the same molecule, the z-score in assay [4] is -0.648 (inactive).

As for `COc1ccc(NN2C(C(O)c3ccccc3)C=CC3C(=O)N(C4CCCCC4)C(=O)C32)cc1` (stereo not given), the composite z-score was 1.25 in assay [1]; 0.535 in [2]; 0.291 in assay [3]; 1.24 in assay [5]; 1.28 in assay [6]; 0.122 in assay [7]. Besides, the values for the composite z-score in assay [8], in assay [9] and in [10] were 1.21, 0.453 and 0.786, respectively. In assay [4], the z-score is -1.18 (inactive).

For the molecule `COc1cc2c(cc1O)C(C)N(Cc1sc3ccccc3c1Cl)CC2` (stereo not given), the composite z-score in [1] was -0.0748; in assay [2], 0.247; in [3], 0.868; in [5], -1.16; in [6], -0.306; in assay [7], -1.27. In addition, the composite z-score in assay [8] was -0.348; in assay [9] it was -1.56; in [10], -0.0182. Moreover, the z-score in [4] is -0.283 (inactive).

With `COCCOC(=O)N1C(=O)[C@@]2(c3cc(C#CCNC(N)=O)ccc31)[C@H](C(N)=O)[C@H]1C(=O)O[C@H](c3ccccc3)[C@H](c3ccccc3)N1[C@@H]2c1ccc(O)cc1`, the composite z-score is 0.92 in assay [1]; 0.554 in assay [2]; 0.614 in assay [3]; 0.149 in assay [5]; -0.575 in [6]; -0.278 in assay [7]. Moreover, the composite z-score in [8] is -0.239; in [9], 0.0656; in assay [10], 0.676. In addition, the z-score in assay [4] is 0.359 (inactive).

As for `C=CCNC(=O)[C@H]1[C@@H]2C(=O)O[C@@H](c3ccccc3)[C@@H](c3ccccc3)N2[C@@H](c2ccc(OCCO)cc2)[C@]12C(=O)N(C(=O)OCCOC)c1ccc(C#CCNC(N)=O)cc12`, the composite z-score in [1] is 1.27; in assay [2], 0.02; in assay [3], 0.687; in assay [5], 1.3; in assay [6], 0.998; in assay [7], 0.686. Besides, the composite z-score is 0.989 in [8], 0.998 in assay [9] and 0.823 in assay [10]. Also, the z-score in assay [4] was 0.0908 (inactive).

With `CN1C(=O)C2C=CC(C(O)c3cccs3)N(N(c3ccccc3)c3ccccc3)C2C1=O` (stereo not given), the composite z-score was 0.82 in [1]; 0.0508 in assay [2]; 0.66 in assay [3]; 0.347 in [5]; 0.347 in assay [6]; -0.665 in assay [7]. Besides, the composite z-score in [8] is 0.602; in [9], -0.351; in assay [10], 1.27. Also, the z-score in [4] was 2.04 (inactive).

Turning to `CC1CC/C=C\[C@H]2OC34C=CCN(CCN5CCOCC5)C(=O)[C@H]3N(C(CO)C(C)C)C(=O)[C@@H]4C2C(=O)O1` (stereo not given in full), the composite z-score is 1.5 in [1]; -0.155 in assay [2]; 0.0473 in [3]; -0.268 in assay [5]; 0.169 in [6]; -0.31 in [7]. The figures for the composite z-score in [8], in assay [9] and in assay [10] were -0.239, -0.112 and 1.17, respectively. Moreover, the z-score in assay [4] is -0.192 (inactive).

Take `COCCCNC(=O)[C@]1(Cc2ccccc2CN=[N+]=[N-])N=C(c2ccc(OCCCO)cc2)O[C@@H]1c1ccccc1N=[N+]=[N-]`: the composite z-score is 0.427 in assay [1]; 1.36 in [2]; 1.38 in assay [3]; 0.575 in [5]; 0.672 in assay [6]; 0.003 in [7]. Also, the composite z-score was determined as 0.205 in assay [8], 0.0122 in [9] and 1.4 in assay [10]. In addition, the z-score in assay [4] is -0.486 (inactive).

`CC(C)c1ccc(NN2C(C(O)C3=C[C@H]4C[C@@H](C3)C4(C)C)C=CC3C(=O)N(c4ccccc4)C(=O)C32)cc1` (stereo not given in full): the composite z-score is 0.969 in [1]; 0.886 in assay [2]; 0.665 in [3]; 0.409 in assay [5]; 0.577 in assay [6]; 0.366 in assay [7]. Further, the composite z-score amounted to 0.827 in [8], 0.245 in assay [9] and 0.829 in assay [10]. In addition, in [4], the z-score is -0.0409 (inactive).

In the case of `COCCOC(=O)N1C(=O)[C@@]2(c3cc(C#CC4=CCCCC4)ccc31)[C@H](c1ccc(O)cc1)N1[C@H](c3ccccc3)[C@H](c3ccccc3)OC(=O)[C@H]1[C@@H]2C(=O)N1CCc2cc(OC)c(OC)cc2C1`, the composite z-score worked out at 0.835 in assay [1]; 0.15 in assay [2]; 0.338 in assay [3]; 0.415 in assay [5]; 0.202 in [6]; 0.0275 in assay [7]. For the same molecule, the composite z-score in assay [8] was 0.227; in assay [9] it was 0.0375; in assay [10], 0.545. The z-score in assay [4] was 0.864 (inactive).

For `CO[C@H]1O[C@H](CO)[C@@H](OC(=O)Nc2ccccc2)[C@@H]2OC(=O)[C@@H](Cc3ccccc3)C/C=C/C[C@H](Cc3ccccc3)C(=O)O[C@@H]12`, the composite z-score in assay [1] is 1.46; in assay [2] it was -0.172; in assay [3], -0.0203; in assay [5] it was 0.73; in [6] it was 0.107; in assay [7], -0.191. Moreover, the values for the composite z-score in [8], in assay [9] and in assay [10] were 0.094, 0.206 and 0.983, respectively. Further, the z-score in assay [4] was 0.0457 (inactive).

For the molecule `[N-]=[N+]=NCc1ccccc1[C@H]1OC(c2ccc(OCCCO)cc2)=N[C@@]1(Cc1ccccc1N=[N+]=[N-])C(=O)O`, the composite z-score is 1.07 in [1]; 1.08 in assay [2]; 0.904 in assay [3]; 0.716 in [5]; 1.03 in assay [6]; -0.0317 in assay [7]. Also, the composite z-score was 0.783 in [8], -0.107 in assay [9] and 0.987 in assay [10]. Further, in assay [4], the z-score is 0.258 (inactive).
